13 compounds from PubChem BioAssay can be followed below.

A short description of experiment [1]: optical density shifts of acrAB sulA E. coli – strain DRC41, OD650, 48 h, E. coli filamentation inducer project, primary screen (AID 1152).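 Further: E. coli MC1000 strain DRC41 lacking acrAB efflux pump and sulA.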 Conditions: higher = more signal, called active from +8 up or from −8 down.
Experiment [2] can be described thus: probe aLefty1 binding on compound microarray – biochemical, small-molecule microarray, 635/667 nm fluorescence, primary screen (AID 1153).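 Further: score merges spot fluorescence with signal-to-noise ratio from the scanned slide images.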 The conditions noted are these: higher = more signal.
The nature of experiment [3]: plasmodial surface anion channel blockers, osmotic lysis – cell-based, P. falciparum Indochina, OD700, 1 h, primary screen (AID 1154). Conditions: P. falciparum Indochina infected RBC osmotic lysis, higher = more signal, called active from +8 up or from −8 down.
The nature of experiment [4]: plasmodial surface anion channel blockers, osmotic lysis – cell-based, P. falciparum Indochina, OD700, 2 h, primary screen (AID 1155).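 Further: lysis reports solute entry through the parasite surface anion channel PSAC.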 Conditions: P. falciparum Indochina infected erythrocytes, higher = more signal, called active from +8 up or from −8 down.
A short description of experiment [5]: changes in parasitized red cell lysis, either direction – P. falciparum Indochina, OD700, 3 h, PSAC antagonist project, primary screen (AID 1156). Conditions: P. falciparum-infected erythrocytes, osmotic lysis, higher = more signal, called active from +8 up or from −8 down.
The nature of experiment [6]: plasmodial surface anion channel blockers, osmotic lysis – cell-based, P. falciparum Indochina, OD700, 18 h, primary screen (AID 1157). The conditions noted are these: P. falciparum Indochina infected erythrocytes, osmotic lysis OD700, 18 h; higher = more signal, called active from +8 up or from −8 down.
Experiment [7] can be described thus: S6 kinase pathway phospho-S6 level changes – cell-based, A549, cytoblot, luminescence, serum-stimulated, primary screen (AID 1158).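 Further: serum-stimulated A549 lung adenocarcinoma cells; signal is phosphorylated S6 detected by cytoblot immunostaining with HRP secondary.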 The conditions noted are these: 5 h, higher = more signal.
For experiment [8], the target named is NADPH oxidase 2 (Homo sapiens) (UniProt P04839). Kind of experiment: compounds shifting NOX2 Amplex Red fluorescence – cell-based, HEK293-NOX2, PMA-stimulated, NOX inhibitor project, primary screen (AID 1159). Further: test concentration not given here. The conditions noted are these: 45 min, higher = more signal, called active from +8 up or from −8 down.
The target in experiment [9] is NADPH oxidase 4 (Homo sapiens) (UniProt Q9NPH5). Briefly: compounds shifting NOX4 Amplex Red fluorescence – cell-based, HEK293-NOX4, tetracycline-induced, NOX inhibitor project, primary screen (AID 1160). Conditions: HEK293-NOX4, Amplex Red H2O2 fluorescence, 45 min; higher = more signal, called active from +8 up or from −8 down.
The target of experiment [10] is NADPH oxidase 5 (Homo sapiens) (UniProt Q96PH1). Briefly: compounds shifting NOX5 Amplex Red fluorescence – cell-based, HEK293-NOX5, NOX inhibitor project, primary screen (AID 1161). Conditions: HEK293-NOX5, ionomycin, 45 min, higher = more signal.

Activity calls are given as the source filed them.

Chain of NADPH oxidase 2 (Homo sapiens) (P04839 whole entry, looked up): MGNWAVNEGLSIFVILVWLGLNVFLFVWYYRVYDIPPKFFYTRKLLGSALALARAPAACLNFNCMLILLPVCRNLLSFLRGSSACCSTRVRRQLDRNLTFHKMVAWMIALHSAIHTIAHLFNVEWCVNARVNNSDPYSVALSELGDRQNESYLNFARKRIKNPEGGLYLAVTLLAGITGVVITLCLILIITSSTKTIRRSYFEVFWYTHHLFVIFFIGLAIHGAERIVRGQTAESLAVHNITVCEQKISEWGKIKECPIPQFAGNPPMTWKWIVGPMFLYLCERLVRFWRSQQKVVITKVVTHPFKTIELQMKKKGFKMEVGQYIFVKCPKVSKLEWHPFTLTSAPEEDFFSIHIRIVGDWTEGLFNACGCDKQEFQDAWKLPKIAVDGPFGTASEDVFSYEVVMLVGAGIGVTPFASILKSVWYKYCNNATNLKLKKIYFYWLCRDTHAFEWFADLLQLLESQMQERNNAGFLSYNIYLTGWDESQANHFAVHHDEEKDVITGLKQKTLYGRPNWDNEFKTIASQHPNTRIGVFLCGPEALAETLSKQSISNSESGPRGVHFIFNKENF
Chain of NADPH oxidase 5 (Homo sapiens) (Q96PH1 whole entry, looked up): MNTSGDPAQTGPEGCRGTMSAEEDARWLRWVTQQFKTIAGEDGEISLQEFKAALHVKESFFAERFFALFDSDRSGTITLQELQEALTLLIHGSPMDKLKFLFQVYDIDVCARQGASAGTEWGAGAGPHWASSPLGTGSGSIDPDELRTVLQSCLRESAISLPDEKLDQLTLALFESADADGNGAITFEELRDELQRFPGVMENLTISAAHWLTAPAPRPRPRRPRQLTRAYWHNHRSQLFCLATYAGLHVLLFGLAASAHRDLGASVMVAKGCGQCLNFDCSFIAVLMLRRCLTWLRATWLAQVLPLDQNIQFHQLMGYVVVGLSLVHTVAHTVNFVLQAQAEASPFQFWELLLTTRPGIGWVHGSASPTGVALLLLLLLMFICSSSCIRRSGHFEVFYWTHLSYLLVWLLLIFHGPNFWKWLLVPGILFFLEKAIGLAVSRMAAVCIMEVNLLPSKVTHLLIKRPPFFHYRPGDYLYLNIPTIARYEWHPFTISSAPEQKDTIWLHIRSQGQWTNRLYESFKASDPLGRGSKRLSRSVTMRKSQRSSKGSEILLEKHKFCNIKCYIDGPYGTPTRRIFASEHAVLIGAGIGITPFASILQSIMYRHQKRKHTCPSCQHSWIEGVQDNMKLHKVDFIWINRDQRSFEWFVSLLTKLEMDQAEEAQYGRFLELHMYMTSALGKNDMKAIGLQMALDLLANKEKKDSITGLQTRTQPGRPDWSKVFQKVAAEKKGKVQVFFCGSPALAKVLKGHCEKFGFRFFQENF
Chain of NADPH oxidase 4 (Homo sapiens) (Q9NPH5 whole entry, looked up): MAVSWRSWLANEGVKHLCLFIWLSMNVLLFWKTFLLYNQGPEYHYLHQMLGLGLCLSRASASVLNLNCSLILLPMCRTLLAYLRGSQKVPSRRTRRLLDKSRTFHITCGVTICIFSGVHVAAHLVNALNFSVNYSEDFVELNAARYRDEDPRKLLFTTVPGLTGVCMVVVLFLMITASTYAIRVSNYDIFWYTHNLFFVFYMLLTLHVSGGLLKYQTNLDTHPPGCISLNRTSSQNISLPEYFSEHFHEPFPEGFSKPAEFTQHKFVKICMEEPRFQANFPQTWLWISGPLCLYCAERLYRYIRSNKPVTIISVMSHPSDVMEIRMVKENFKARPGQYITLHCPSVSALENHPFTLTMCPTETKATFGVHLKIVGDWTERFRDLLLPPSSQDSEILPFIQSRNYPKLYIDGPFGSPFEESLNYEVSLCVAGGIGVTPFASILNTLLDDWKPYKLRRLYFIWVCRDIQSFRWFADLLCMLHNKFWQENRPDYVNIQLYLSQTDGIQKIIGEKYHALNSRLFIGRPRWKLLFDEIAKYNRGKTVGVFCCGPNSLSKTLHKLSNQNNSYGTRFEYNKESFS

With `CC(=O)NCCCC[C@@H]1NC(=O)[C@H]2C[C@@H](C(=O)NCCCC[N+](C)(C)C)[C@@H](c3cccc(OCCO)c3)N2C1=O`, the z-score was 0.485 (inactive) in experiment [1]; 2.46 (inactive) in experiment [3]; 0.331 (inactive) in experiment [4]; -1.58 (inactive) in experiment [5]; 0.374 (inactive) in [6]; -0.611 in experiment [7]. For the same compound, the z-score in [8] is -1.23 (inactive); in [9] it was -0.477 (inactive); in [10] it was -1.08. The compound also gave a composite z-score in experiment [2] of 0.165.
Regarding `NC(=O)NCC#Cc1ccc2c(c1)[C@]1(C(=O)N2)[C@H](C(=O)O)[C@H]2C(=O)O[C@H](c3ccccc3)[C@H](c3ccccc3)N2[C@@H]1c1ccc(OCCO)cc1`, the z-score in [1] was 0.215 (inactive); in experiment [3], 3.93 (inactive); in experiment [4] it was 0.523 (inactive); in experiment [5], 0.643 (inactive); in experiment [6] it was 0.247 (inactive); in [7], 0.235. Also, the z-score in experiment [8] is 2.78 (inactive); in experiment [9] it was 1.14 (inactive); in [10], -0.0124. The compound also gave a composite z-score in experiment [2] of -0.147.
Take `CCCCCCCCCCC(O)C1C=CC2C(=O)N(C)C(=O)C2N1Nc1ccc([N+](=O)[O-])cc1[N+](=O)[O-]` (stereo not given): the z-score in [1] is -1.97 (inactive); in [3] it was 13.8 (active); in experiment [4], 4.31 (inactive); in experiment [5], -0.607 (inactive); in experiment [6], 2.59 (inactive); in experiment [7], -0.506. Moreover, the values for the z-score in experiment [8], in [9] and in experiment [10] were 0.402 (inactive), 0.328 (inactive) and -0.414, respectively. The compound also displayed a composite z-score in experiment [2] of 0.407.
As to `CO[C@]12C=C(Br)[C@@H](C[C@@H]1c1cccc(C)c1)[C@@]1(CO1)C2=O`, the z-score in [1] was -0.009 (inactive); in experiment [3] it was -0.219 (inactive); in experiment [4] it was -0.119 (inactive); in [5] it was 0.442 (inactive); in experiment [6] it was -0.382 (inactive); in experiment [7], 0.149. For the same compound, the results for the z-score in experiment [8], in [9] and in [10] were -0.356 (inactive), 0.539 (inactive) and -0.588, respectively. In addition, in experiment [2], the composite z-score is -0.0035.
Take `CC(C)OC(=O)C=C1C[C@@H](c2ccc(C(F)(F)F)cc2)O[C@@H](c2ccc(C(F)(F)F)cc2)O1`: the z-score in experiment [1] is 0.609 (inactive); in experiment [3], 2.79 (inactive); in experiment [4], -0.301 (inactive); in experiment [5], -0.101 (inactive); in experiment [6], -1.05 (inactive); in experiment [7] it was 0.569. The values for the z-score in experiment [8], in [9] and in [10] were 0.283 (inactive), -0.175 (inactive) and -0.0582, respectively. For the same compound, in experiment [2], the composite z-score was -0.0954.
Turning to `COCCCNC(=O)[C@]1(CCS(=O)(=O)c2ccccc2)N=C(c2ccc(OCCCO)cc2)O[C@@H]1c1ccccc1CN=[N+]=[N-]`, the z-score in experiment [1] was 0.704 (inactive); in experiment [3] it was 24.6 (active); in [4] it was 10.3 (active); in experiment [5], 1.41 (inactive); in [6], 1.8 (inactive); in experiment [7], -0.377. The z-score in experiment [8] is 0.826 (inactive); in [9] it was 1.78 (inactive); in experiment [10], 1.97. In experiment [2], this compound yielded a composite z-score of 1.35.
For `CC(c1ccccc1)C(O)C1C=CC2C(=O)N(c3ccccc3)C(=O)C2N1Nc1ccc([N+](=O)[O-])cc1` (stereo not given), the z-score in [1] is 0.179 (inactive); in experiment [3], 20.8 (active); in experiment [4] it was 5.25 (inactive); in experiment [5], 0.283 (inactive); in experiment [6], 1.61 (inactive); in experiment [7], -0.438. For the same compound, the z-score in experiment [8] was -0.7 (inactive); in experiment [9], -1.18 (inactive); in experiment [10], -1.38. Further, the composite z-score in [2] is 0.175.
Regarding `[N-]=[N+]=NCc1ccccc1C[C@@]1(C(=O)NCc2ccccc2)N=C(c2ccc(OCCCO)cc2)O[C@@H]1c1ccccc1N=[N+]=[N-]`, the z-score is -0.0632 (inactive) in [1]; 32.6 (active) in [3]; 33.3 (active) in [4]; 2.4 (inactive) in [5]; 3.61 (inactive) in [6]; 0.108 in [7]. In addition, the z-score is 0.0504 (inactive) in experiment [8], -0.437 (inactive) in experiment [9] and -1.22 in experiment [10]. Besides, the composite z-score in experiment [2] is -0.221.
On to `COCCCNC(=O)[C@@]1(Sc2ccc(C)cc2)CC(=O)N(C2CCCCC2)[C@@H]1c1ccc(CO)cc1`, for which the z-score in experiment [1] was -0.204 (inactive); in [3] it was 0.309 (inactive); in experiment [4] it was 0.17 (inactive); in experiment [5], 0.0051 (inactive); in [6], 0.326 (inactive); in [7], 0.0394. In addition, the z-score in experiment [8] was 0.175 (inactive); in experiment [9], -0.512 (inactive); in [10], -1.3. The compound also displayed a composite z-score in experiment [2] of 0.0209.
Regarding `COC1OC[C@]2(C)[C@H]3C4=C(CN2C(=O)OC(C)(C)C)[C@H](C)C(CO)C(CO)C4CC[C@@H]13` (stereo not given in full), the z-score in experiment [1] was -0.787 (inactive); in experiment [3], 0.884 (inactive); in experiment [4], -0.0719 (inactive); in experiment [5], 0.394 (inactive); in [6] it was 0.494 (inactive); in [7] it was 0.15. Besides, the z-score is -1.39 (inactive) in experiment [8], -0.651 (inactive) in [9] and -2.12 in experiment [10]. Further, the composite z-score in [2] was 1.13.
As to `CCOC(=O)C[C@H]1[C@H](OC(=O)Cc2ccc3c(c2)OCO3)[C@@H](NC(=O)CC(C)C)c2cc(OCCCO)ccc2N1C(=O)Cc1ccc(OC)cc1`, the z-score in [1] is 2.26 (inactive); in experiment [3] it was 6.25 (inactive); in [4] it was -0.537 (inactive); in experiment [5], -1.07 (inactive); in [6] it was -1.3 (inactive); in experiment [7], 1.72. For the same compound, the z-score in experiment [8] was 0.163 (inactive); in experiment [9], 0.781 (inactive); in experiment [10], 1.15. Further, in experiment [2], the composite z-score was -0.145.
As for `CCOC(=O)C1=CC[C@@H](c2ccccc2C(F)(F)F)N(S(=O)(=O)c2ccc(C)cc2)[C@H]1c1ccc(C#N)cc1`, the z-score was -0.53 (inactive) in [1]; 0.873 (inactive) in [3]; 1.65 (inactive) in [4]; 0.341 (inactive) in experiment [5]; 0.876 (inactive) in [6]; -0.669 in [7]. For the same compound, the z-score in experiment [8] is 0.823 (inactive); in experiment [9], 0.699 (inactive); in experiment [10], 0.102. In experiment [2], this compound yielded a composite z-score of 0.165.
For the compound `CC(C)N1C(=O)C[C@@](C(=O)NCCCN(C)C)(c2ccc([N+](=O)[O-])cc2)[C@H]1c1ccc(CO)cc1`, the z-score in [1] was -0.898 (inactive); in experiment [3], 3.55 (inactive); in experiment [4] it was 1.1 (inactive); in [5], 1.82 (inactive); in [6], 0.891 (inactive); in experiment [7] it was 0.23. Further, the z-score is 0.778 (inactive) in [8], 0.334 (inactive) in experiment [9] and -0.00257 in experiment [10]. In experiment [2], this compound registered a composite z-score of 0.0129.
